Potency data for 66 molecules are collected here from PubChem BioAssay AID686978 (National Center for Advancing Translational Sciences (NCATS), 2013).

Out of some 420,000 compounds screened, about 64,000 (15%) were called active. Inconclusive results (about 27%) are left out. Calls follow the shape of the dose curve; as a rule, active = well fitted inhibition curve with a large enough effect; inconclusive = small, poorly fitted or top-dose-only effect; inactive = flat fitted curve, though single readings scatter. These entries were drawn from the full list. Entries that show only a call come without a potency.
Potency is read from the fitted curve at half-maximal effect.

This assay can be described thus: qHTS for Inhibitors of human tyrosyl-DNA phosphodiesterase 1 (TDP1): qHTS in cells in absence of CPT. Also: nearly all actives have a fitted effect of over 55% in size. The following applies: DT40 Tdp1-/- hTDP1 cells, no CPT, ATP luminescence, 48 h; activity change, negative = growth inhibition: at 46.2 µM (top of the series). The method, boiled down: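 Camptothecin absent (DMSO only). Human TDP1-complemented DT40 knockout cells, 400 cells/well, 37 °C for minimum 48 hr; ATP measured via CellTiter-Glo, 30 min dark incubation, luminescence.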
A general note: Quantitative high-throughput screening tests each substance at several concentrations.
With `CC1CCCC(N2CCN(C(=O)c3ccc(F)cc3)CC2)C1` (stereo unspecified), the Potency entry was “inactive”. For `CC1=NN(C(=O)c2ccccc2Br)C(O)(c2cccnc2)C1` (stereo unspecified) the value was “inactive”. For `O=C(CN1CCCCCC1)NCCN1C(=O)S/C(=C\c2ccccc2Cl)C1=O` the value was “inactive”; for `Cc1sc2nc(-c3ccccc3F)oc(=O)c2c1C`, “inactive”.

Turning to `Cc1ccnc(NC(=O)CNC(=O)c2ccccc2)c1`, the Potency result was “inactive”. As to `COc1cccc(CNS(=O)(=O)c2cc3c(cc2C)n(C)c(=O)c(=O)n3C)c1`, the Potency entry is “inactive”. The value for `CN(C)CCNC(=O)C(C(=O)c1ccccc1)n1ccccc1=O` (stereo unspecified) was “inactive”; that for `Cc1cccc(OCc2ccc(C(=O)Nc3ccc(F)cc3)cc2)c1` was “inactive”. As to `N#Cc1cccc(CN2CCC(=O)N([C@H](CO)c3ccccc3)CC2)c1`, the Potency result was “inactive”.

Take `O=C(OCC(=O)N1CCOCC1)c1ccc2ccccc2c1`: the Potency entry is “inactive”. For `O=C(c1ccc2c(c1)C(=O)N(c1ccc(Cl)cc1)C2=O)N1CCN(c2ccccn2)CC1` the value was “inactive”. On to `Cc1cccc(NC(=O)c2cccc(C(=O)Nc3cccc(C)c3C)n2)c1C`, for which the Potency entry is “inactive”. As to `O=c1[nH]c(NCCO)nnc1Cc1ccc(Cl)cc1`, the Potency result was “inactive”. For `CCOc1ccc(CCNC(=O)CN2C(=O)NC3(CCc4ccccc43)C2=O)cc1OCC` (stereo unspecified) the value was “inactive”; for `Cc1ccnc(N2CCCC(C(=O)NC3CC3)C2)n1` (stereo unspecified), “inactive”; for `CCCN1C(=O)C(O)(CC(=O)c2ccc(CC)cc2)c2cc(Br)ccc21` (stereo unspecified), 6.51 µM (active). For the molecule `CN[C@@H]1[C@H](O[C@H]2[C@H](O[C@H]3[C@H](O)[C@@H](O)[C@H](N=C(N)N)[C@@H](O)[C@@H]3N=C(N)N)O[C@@H](C)[C@]2(O)CO)O[C@@H](CO)[C@H](O)[C@H]1O`, the Potency entry was “inactive”.

Consider `Cc1cc(NC(=O)CN2CCC(O)(c3cccc(F)c3)CC2)no1`, for which the Potency result was “inactive”. For `COc1ccc(C)cc1NC(=S)Nc1ccccc1SC` the value was “inactive”; for `Cn1nnnc1SCC(=O)NNC(=O)c1ccc(Br)cc1`, “inactive”.

Consider `CC(=O)c1cccc(NC(=O)[C@@H](NC(N)=O)C(C)C)c1`, for which the Potency entry was “inactive”. The value for `O=C(CSC1=Nc2ccccc2C2=NC(c3ccccc3)C(=O)N12)NCC1CCCO1` (stereo unspecified) was “inactive”; that for `CCOC(=O)c1ccc(S(=O)(=O)N(CCO)Cc2cc3cc(OC)c(OC)cc3[nH]c2=O)cc1` was “inactive”.

Take `Fc1cc(F)c2nc(N3CCOCC3)sc2c1`: the Potency entry was “inactive”. The value for `CCOc1ccc(N(C)S(=O)(=O)c2cnc[nH]2)cc1` was “inactive”. The value for `CCOC(=O)C1=C(N)N2C(=O)C(C)SC2=C(C(=O)OCC)C1c1cc(OC)c(OC)c(OC)c1` (stereo unspecified) was “inactive”; that for `CCOC(=O)c1c(C)oc2nc(C)nc(N(CC(C)C)CC(C)C)c12` was 16.4 µM (active). `CSc1ccc(NC(=O)Cn2nnnc2-c2ccccc2F)cc1`: the Potency result was “inactive”. `Nc1nc(Br)c2ccccc2c1-c1ccc(F)cc1`: the Potency entry is “inactive”. The value for `Cc1ccsc1CNn1cnnc1SCc1ccccc1F` was “inactive”; that for `CC(=NCC1CCCO1)c1c(O)[nH]c(=O)[nH]c1=O` (stereo unspecified) was “inactive”; that for `Cc1cnc(NC(=O)C2CCCC2)s1` was “inactive”.

In the case of `Cc1cccc2cc(CN(Cc3ccc4c(c3)OCO4)Cc3nnnn3C3CCCC3)c(=O)[nH]c12`, the Potency is 16.4 µM (active).

As to `CCOC(=O)c1[nH]c2ccc(C)cc2c1N=C(C)N(C)C`, the Potency result is “inactive”.

In the case of `OCc1n[nH]c(CO)n1`, the Potency result was “inactive”. Consider `Cc1c(N=Nc2ccc(N(C)C)cc2)c(=O)n(-c2ccccc2)n1C`, for which the Potency entry was “inactive”.

Take `CC(=O)c1nn(-c2ccc(C)cc2)cc1C(=O)c1cccc(Br)c1`: the Potency entry is “inactive”.

Take `COc1cc(C(=O)NCCOC(=O)c2cccc(N(C)C)c2)cc(OC)c1OC`: the Potency result is “inactive”. The value for `Cc1ccc(NC(=O)C2CCC(C(C)(C)C)CC2)cc1S(=O)(=O)N1CCOCC1` (stereo unspecified) was 20.6 µM (active). As for `CS(=O)(=O)N1CCC(C(=O)N2CCN(c3ccccc3)CC2)CC1`, the Potency entry is “inactive”. Turning to `CCNC(=O)C1(C)CCCN(C(=O)c2c(C)noc2C)C1` (stereo unspecified), the Potency result was “inactive”. For `O=C(C(=O)N1CCN(c2ccccc2)CC1)c1ccc2c(c1)OCO2` the value was “inactive”. On to `Cc1cccc(-n2nc3c(c2NC(=O)c2cc4ccccc4o2)CS(=O)(=O)C3)c1`, for which the Potency result was “inactive”. For `COC(=O)C1C(=O)NCC1c1ccc(OC)cc1` (stereo unspecified) the value was “inactive”; for `Cc1ccc(CN(C(=O)c2ccccc2[N+](=O)[O-])c2ccccn2)cc1`, 11.6 µM (active); for `COc1ccc(Cl)cc1-n1c(=S)sc2c(=O)n(-c3ccc(F)cc3)c(SCC(=O)O)nc21`, “inactive”. On to `Cc1ccc(C)c(Cn2nnc3c(=O)[nH]c(C(=O)Nc4ccc(F)cc4)nc32)c1`, for which the Potency was 16.4 µM (active). For `COCCNc1nc(-n2nc(C)cc2C)nc2sc3c(c12)CCCC3` the value was 5.17 µM (active); for `CCOc1ccc(N(CC(=O)NCc2ccc(OC)cc2)S(=O)(=O)c2c(C)noc2C)cc1`, “inactive”. For `COc1ccc(-c2csc3ncnc(N4CCN(S(=O)(=O)c5ccccc5C#N)CC4)c23)cc1` the value was 16.4 µM (active); for `CCOC(=O)/C(C#N)=C/c1cn(CCC(=O)O)nc1-c1ccc(Br)cc1`, “inactive”. For `O=C(C1CCCO1)N1CCN(S(=O)(=O)c2ccc(Br)cc2)CC1` (stereo unspecified) the value was “inactive”; for `CCOc1ccc(Nc2nc(Cl)nc(N3CCN(c4ccc(OC)cc4)CC3)n2)cc1`, 13 µM (active). Turning to `CN(c1ccc(OCC(=O)OCC(=O)Nc2cccc([N+](=O)[O-])c2)cc1)S(=O)(=O)c1ccc(F)cc1`, the Potency result is “inactive”. For `Cc1c(C)c2c(OCC(=O)N[C@@H](C(=O)O)c3ccccc3)cc3c(c2oc1=O)CCC(C)(C)O3` the value was “inactive”; for `CCCN(C(=O)Cn1cc(S(=O)(=O)N2CCN(c3ccccc3F)CC2)c2ccccc2c1=O)c1cccc(C)c1`, 18.4 µM (active). The value for `Cc1nnc(SCC(=O)NCc2cccs2)[nH]c1=O` was “inactive”; that for `O=C(CN1C(=O)NC2(CCCC2)C1=O)Nc1ccc(F)c(F)c1F` was “inactive”. The value for `Fc1ccc(CN2CCc3nc(Nc4ccccc4)ncc3C2)cc1F` was 20.6 µM (active); that for `COc1ccc(Cl)cc1C=CC=NNC(=O)c1ccncc1` was “inactive”. Turning to `O=C(NCc1ccccc1)C(c1ccc(F)cc1)N1CCN(C(=O)C2CCCO2)CC1` (stereo unspecified), the Potency result is “inactive”. For `C/C(=N\NC(=O)C(N)=O)c1ccc2c(c1)OCCO2` the value was “inactive”; for `Cc1noc(C)c1COC(=O)Cn1c(C)nc2ccccc21`, “inactive”; for `CCOc1ccc(Br)cc1S(=O)(=O)Nc1ccc(S(=O)(=O)Nc2cc(C)on2)cc1`, “inactive”. The value for `O=C(OCc1ccc([N+](=O)[O-])cc1)c1ccccn1` was “inactive”. Regarding `NC(=O)C[n+]1cccc(C(N)=O)c1`, the Potency result was “inactive”.
